Compounds with a hit are over-represented: about 2.9% of the library has one in this group of screens.
IP6K1 inh: IP6K1 kinase inhibition; IP6K1 kinase, ADP-Glo luminescence, 2 h; hits give low values; Q92551; 140,000 compounds, 0.81% hits; activity change, % (series mostly up to about 58 µM); in the data active = activity change below about -25%; also: % is scaled to controls: 0 for no effect and ±100 for the full control effect
Target sequence (Q92551 whole entry, looked up): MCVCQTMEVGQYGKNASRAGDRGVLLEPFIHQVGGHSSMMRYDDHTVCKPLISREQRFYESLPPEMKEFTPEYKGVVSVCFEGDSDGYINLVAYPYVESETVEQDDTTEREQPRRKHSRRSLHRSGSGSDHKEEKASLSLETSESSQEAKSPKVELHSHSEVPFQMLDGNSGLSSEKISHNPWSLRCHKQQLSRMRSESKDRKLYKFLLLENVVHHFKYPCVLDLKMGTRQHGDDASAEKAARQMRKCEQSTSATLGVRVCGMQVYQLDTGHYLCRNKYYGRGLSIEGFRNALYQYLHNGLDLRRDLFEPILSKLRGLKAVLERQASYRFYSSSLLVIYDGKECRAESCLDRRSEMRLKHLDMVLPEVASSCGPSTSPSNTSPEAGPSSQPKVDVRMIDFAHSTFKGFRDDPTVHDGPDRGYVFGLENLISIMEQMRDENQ
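ADP-Glo luminescence measures ADP made by human IP6K1 during a 2 h RT reaction with ATP/IP6 (mix at 1.3 mM/130 uM); top library doses 57.5 and 19.1 uM final.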
SNCA viab count: reduces viability of HEK-293 SNCA reporter cells; 150,000 compounds, 0.12% hits; Potency, µM (series often up to 57.1 µM), for inactives: at the highest dose activity change, negative = cytotoxicity, hits mostly cytotoxic; HEK-293-SNCA-luc viability, GF-AFC fluorescence, 24 h;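 also: potency is read from the fitted curve at half-maximal effect; 0% = DMSO-treated cells and -100% = medium-only wells without cells; nearly all actives have a fitted effect of over 30% in size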
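Cytotoxicity counterscreen: after 24 h compound treatment of genome-edited SNCA-luciferase HEK-293 cells, live-cell protease substrate GF-AFC read by fluorescence after 30 min; activity scaled between DMSO (0%) and medium-only (-100%), curves Hill-fitted.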
SNCA expr inh: inhibitors of alpha-synuclein (SNCA) gene expression; Potency, µM (highest dose often 57.2 µM), without a hit: at the highest dose activity change, negative = inhibition, actives largely listed as inhibitors; 140,000 compounds, 0.17% hits; HEK-293 SNCA-luciferase knock-in, luminescence, 24 h;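 also: potency is read from the fitted curve at half-maximal effect; plate controls were DMSO cells for no effect and cell-free wells for full effect; nearly all actives have a fitted effect of over 45% in size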
KDM5B inhibitor: blocks human KDM5B histone demethylase activity; Q9UGL1; KDM5B demethylase, FDH-coupled NADH fluorescence (FDH is formaldehyde dehydrogenase); Potency, µM (highest dose often 57.7 µM), hits mostly inhibitors; 220,000 compounds, 2.6% hits; also: potency is read from the fitted curve at half-maximal effect; 0% is about no effect; nearly all actives have a fitted effect of over 70% in size
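Here, H3K4me3 peptide (12.5 µM in substrate mix) is demethylated by KDM5BΔAP, 200 nM final, after 10 min compound exposure. Formaldehyde product is coupled through FDH (0.25 U/mL in mix) to NADH fluorescence; 30-min ΔRFU feeds dose-response curves.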
* marks the source's active call; other numbers are inactive results; i = inactive; ? = inconclusive; · = not tested or not shown; [ ] = another dose, or the depositor's remark. Unless noted, calls follow the shape of the dose curve; as a rule, active = well fitted curve in the direction sought with a large enough effect; inconclusive = small, poorly fitted or top-dose-only effect, or another doubt; inactive = no such curve, though single readings can be large; an effect the other way counts as inactive or inconclusive.

SMILES	IP6K1 inh	SNCA viab count	SNCA expr inh	KDM5B inhibitor
CN1[C@@H](CCC(=O)N2CCN(c3ccccn3)CC2)CNC(=O)[C@@H]2[C@H]1CCN2Cc1ncc[nH]1	-4	-2%	-9%	22µM*
COc1ccc(OC)c(S(=O)(=O)N2CCCCCCNC(=O)[C@@H]3CCC[C@@H]32)c1	-13	4%	-3%	i
COc1ccc(CCc2nc3nccc(-c4cc(OC)c(OC)c(OC)c4)n3n2)cc1	-12	-18%	-30%	?
CN1C[C@@H](NC(=O)c2ccc(C(C)(C)C)cc2)C[C@H]1c1nc(-c2ccc3c(c2)OCO3)no1	-4	?	-29%	35µM*
COc1ncccc1-c1ccnc(-c2nnc(C)n2Cc2ccccc2)c1	-1	-4%[87.6 µM]	23%[87.6 µM]	28µM*
O=C(NCCN1CCCCC1)c1ccc(-c2ccc(N3CCCCC3)nc2)cc1	-15	?	41%	28µM*
O=C(Cc1c[nH]c2ncc(-c3ccccc3C(F)(F)F)cc12)NCc1cccnc1	-18	-9%[87.6 µM]	-10%[87.6 µM]	?
CC(=O)Nc1ccc(CN2CCC[C@H]2c2nc(-c3ccnc(NS(C)(=O)=O)c3)no2)cc1	12	3%	26%	?
Cc1ccc(CNC(=O)NCC2Cn3cccc3CN2C)cc1 (centres undefined)	-12	3%	-18%	?
COc1ccc(C(=O)N[C@@H]2CCC[C@@H]2C(=O)NCc2ccc(C)c(C)c2)cc1	16	-25%	-19%	i
COc1ccc2c(c1)c(CN1CCOCCNC(=O)CC1)cn2C(C)C	11	-4%	-4%	20µM*
Cc1ccc(C)c(C(=O)N2CCN(c3cc(-c4ccc(Cl)cc4)[nH]n3)CC2)c1	4	?	?	?
COc1ccc(-c2ccc3nnc(CNC(=O)COc4cccc(C)c4)n3n2)cc1	7	-2%	14%	25µM*
COc1ccccc1C(=O)N1CCC(Oc2ccc(C(=O)N3CCOCC3)cn2)CC1	3	11%	0%	i
c1ccc(CN2CCC[C@H]2c2nc(-c3ccnc(N4CCOCC4)c3)no2)nc1	-1	-10%[87.6 µM]	32%[87.6 µM]	28µM*
CC(C(=O)N1CCc2onc(-c3cccc4ccccc34)c2C1)n1ccnc1 (centres undefined)	9	2%	-9%	?
Cc1cccc(CN2C(=O)c3ccccc3Sc3ccc(C(=O)NCc4ccco4)cc32)c1	5	-11%	17%	i
COc1ccc(CN(C)Cc2nnc(-c3ccccc3)o2)cc1F	·	·	·	i
COc1cccc(C(=O)N[C@@H]2CN(c3ncccn3)C[C@H]2CN(C)C)c1	8	10%	1%	32µM*
OC1CC(c2cc(N3CCN(c4nsc5ccccc45)CC3)ncn2)C1 (centres undefined)	116	?	?	32µM*
COc1ccc(-c2ccc3c(n2)CN(CCOc2ccccc2)C(=O)CO3)cc1	-9	4%[87.6 µM]	-3%[87.6 µM]	13µM*
O=C(NC1CCc2nn(CC3CC3)c(=O)n2CC1)c1ccc[nH]c1=O (centres undefined)	-15	-3%	-4%	28µM*
COCCC1(CO)CCCN(CC(N)=O)C1 (centres undefined)	-15	-8%	7%	i
CC(C)CCNC(=O)Cn1ccn2nc3c(c2c1=O)CCCC3	2	-5%	?	20µM*
O=C(OCc1ccccc1)N1CCC2(CC1)C(=NC1CCCCC1)NC(=O)N2c1cccnc1	2	-11%	0%	28µM*
SMILES	IP6K1 inh	SNCA viab count	SNCA expr inh	KDM5B inhibitor
CCCOc1ccc(-c2nn(-c3ccccc3)cc2C2NC(=O)NC(C)=C2C(=O)OCC)cc1 (centres undefined)	·	·	·	i
COCC(=O)N1CCc2cn(CC(C)C)c3cccc(c23)C1	7	-8%	3%	?
CCc1nc2c(c(-c3ccc(Cl)cc3)n1)CCN(Cc1ccc(NC(C)=O)cc1)CC2	6	-4%	7%	i
COc1ccc(-c2nc(C(=O)NCc3cccnc3)n3ccccc23)cc1	3	-9%	3%	28µM*
CC(C)C(=O)N1Cc2ccccc2CC2(CCCN2Cc2ccncc2)C1 (centres undefined)	-7	2%	-5%	56µM*
CN1Cc2cccn2CC1CNC(=O)c1ccsc1 (centres undefined)	-11	-16%	-11%	20µM*
O=C(Nc1ccc(Cl)cc1)c1nc2c(o1)CCN(Cc1ccc3c(c1)CCO3)CC2	6	-16%[87.6 µM]	-20%[87.6 µM]	32µM*
O=C(NC1CCCN(c2cc(-c3ccccc3)[nH]n2)C1)c1ccccn1 (centres undefined)	26	-12%	44%	i
Cc1ccc(C#N)c(N2CCCC(c3nnc(Cn4cccn4)n3C)C2)n1 (centres undefined)	7	-4%	-8%	28µM*

Screening results as filed in PubChem.
